Among the data in the antibiotic and cytotoxicity screens of Wong et al. (2023) are cytotoxicity call values, retold here.

Structures are written as SMILES. Hit rate of the full screen: of about 39,000 compounds, about 1,500 (3.8%) were called active. For the sample, actives were picked, then their nearest neighbours and some compounds at random.

The subject of the assay is HSkMC (human skeletal muscle cells). Nature of the assay: cytotoxicity call (relative viability < 0.9). Particulars: 10 µM.
In the case of `C[C@H]1CN([C@@H](C)CO)C(=O)c2ccccc2-c2ccccc2CO[C@H]1CN(C)Cc1ccccc1C(F)(F)F`, the cytotoxicity call was “inactive”. As for `COc1ccc2c(c1)C(=O)C(=O)N2`, the cytotoxicity call was “inactive”. For `COc1ccc(NC(=O)Nc2ccc3c(c2)C(=O)N([C@@H](C)CO)C[C@H](C)[C@H](CN(C)CC2CCCCC2)OCCCC[C@H](C)O3)cc1`, the cytotoxicity call is “inactive”. As for `C[C@@H]1CN([C@@H](C)CO)C(=O)c2cc(NC(=O)Nc3ccc4c(c3)OCO4)ccc2O[C@@H](C)CCCCO[C@@H]1CN(C)S(=O)(=O)c1cccs1`, the cytotoxicity call was “inactive”. As for `NC(=O)CNC(=O)c1cccc(Cl)c1`, the cytotoxicity call is “inactive”.

Take `O=C(O)[C@H]1C[C@@H](CP(=O)(O)O)CCN1`: the cytotoxicity call is “inactive”. `COc1ccc(NC(=O)Nc2cccc3c2O[C@@H](CN(C)S(C)(=O)=O)[C@@H](C)CN([C@H](C)CO)C3=O)cc1`: the cytotoxicity call is “inactive”. On to `C[C@@H]1CN([C@H](C)CO)C(=O)c2cc(NC(=O)Nc3ccc(C(F)(F)F)cc3)ccc2O[C@@H]1CN(C)C(=O)NC1CCCCC1`, for which the cytotoxicity call is “active”. `COc1ccc(CN(C)C[C@@H]2Oc3ccc(NC(=O)Nc4cccc5ccccc45)cc3CC(=O)N([C@H](C)CO)C[C@H]2C)cc1`: the cytotoxicity call is “inactive”.

Turning to `C[C@H]1CN([C@@H](C)CO)C(=O)c2cc(NC(=O)CCCCCC(=O)Nc3ccccc3N)ccc2O[C@@H]1CN(C)S(C)(=O)=O`, the cytotoxicity call is “inactive”. In the case of `CCCNc1ncnc(N)c1[N+](=O)[O-]`, the cytotoxicity call was “inactive”. `C[C@@H]1CCCCO[C@H](CN(C)Cc2ccncc2)[C@@H](C)CN([C@@H](C)CO)C(=O)c2cc(NC(=O)Nc3ccccc3)ccc2O1`: the cytotoxicity call was “inactive”. Turning to `Cc1ccc(S(=O)(=O)Nc2ccc3c(c2)C(=O)N([C@@H](C)CO)C[C@H](C)[C@@H](CN(C)C(=O)NC2CCCCC2)OCCCC[C@H](C)O3)cc1`, the cytotoxicity call was “inactive”. Turning to `C[C@@H]1CN([C@H](C)CO)C(=O)CCCn2cc(nn2)CO[C@H]1CN(C)S(=O)(=O)c1cn(C)cn1`, the cytotoxicity call is “inactive”. With `O=C(C[C@H]1C[C@@H]2c3cc(NS(=O)(=O)c4ccc(F)cc4)ccc3O[C@@H]2[C@@H](CO)O1)NCc1cccc(F)c1`, the cytotoxicity call is “inactive”. The value for `COc1cc2nc(N3CCN(C(=O)C4CCCO4)CC3)nc(N)c2cc1OC.Cl` (stereo unspecified) was “inactive”; that for `CC1CC(OC(=O)C(O)c2ccccc2)CC(C)(C)C1` (stereo unspecified) was “inactive”; that for `O=C(C[C@H]1C[C@H]2c3cc(NC(=O)NC4CCCC4)ccc3O[C@H]2[C@H](CO)O1)NCc1ccc(-c2ccccc2)cc1` was “inactive”. Regarding `Cc1ccc(S(=O)(=O)Nc2cccc3c2O[C@@H](CN(C)S(=O)(=O)c2cccs2)[C@H](C)CN([C@@H](C)CO)C3=O)cc1`, the cytotoxicity call was “inactive”. As for `CC(C)NC(=O)Nc1cccc2c1O[C@H](CN(C)Cc1ccc(C(=O)O)cc1)[C@H](C)CN([C@@H](C)CO)C2=O`, the cytotoxicity call is “inactive”.

For `C[C@@H]1CN([C@H](C)CO)C(=O)c2cc(NC(=O)C3CCCCC3)ccc2O[C@@H](C)CCCCO[C@H]1CN(C)S(=O)(=O)c1cccs1`, the cytotoxicity call was “inactive”. For the compound `COc1ccccc1CNC(=O)C[C@H]1CC[C@H]2[C@@H](COC[C@H](O)CN2C(=O)Nc2ccc(F)cc2)O1`, the cytotoxicity call is “inactive”. Regarding `CC1(C)[C@H](C(N)=O)CC[C@@]1(C)C(=O)O`, the cytotoxicity call was “inactive”. `C[C@@H]1CN([C@H](C)CO)C(=O)Cc2cc(NC(=O)Nc3cccc4ccccc34)ccc2O[C@@H]1CN(C)S(=O)(=O)c1ccc(F)cc1`: the cytotoxicity call is “inactive”. The value for `Cc1ccc(S(=O)(=O)Nc2ccc3c(c2)C(=O)N([C@H](C)CO)C[C@@H](C)[C@@H](CN(C)Cc2ccc(C(F)(F)F)cc2)OCCCC[C@@H](C)O3)cc1` was “inactive”. On to `O=S(=O)(NCC[C@@H]1CC[C@@H](NS(=O)(=O)c2ccccc2Cl)[C@@H](CO)O1)c1ccc(F)cc1`, for which the cytotoxicity call was “inactive”.

Regarding `C[C@H](CO)N1C[C@H](C)[C@H](CN(C)Cc2ccc(-c3ccccc3)cc2)Oc2ccc(NS(=O)(=O)c3ccccc3)cc2CC1=O`, the cytotoxicity call was “inactive”.

On to `CC(=O)O[C@H](C[C@H](O)C(C)(O)CCC=C(C)C)/C(C)=C/COC[C@@H](O)[C@@H](O)[C@@H](O)[C@@H](O)CO` (stereo partly specified), for which the cytotoxicity call was “inactive”. Consider `C[C@H](CO)N1C[C@H](C)[C@@H](CN(C)Cc2ccc(Cl)c(Cl)c2)Oc2ccc(NS(=O)(=O)c3cccs3)cc2CC1=O`, for which the cytotoxicity call is “inactive”. Next, `C[C@@H]1CCCCO[C@H](CN(C)Cc2ccc(Cl)c(Cl)c2)[C@H](C)CN([C@@H](C)CO)C(=O)c2cc(NS(=O)(=O)c3ccc(F)cc3)ccc2O1`: “active”; `C[C@H]1CN([C@@H](C)CO)C(=O)c2cccc(NC(=O)Nc3ccc(C(F)(F)F)cc3)c2O[C@@H]1CN(C)C(=O)NC1CCCCC1`: “active”; `C[C@@H]1CN([C@H](C)CO)C(=O)c2cc(NC(=O)Nc3ccc(C(F)(F)F)cc3)ccc2O[C@@H](C)CCCCO[C@H]1CN(C)Cc1ccc(C(=O)O)cc1`: “inactive”.

As for `C=CCC[C@H](Cc1ccc(F)cc1)C(=O)OC[C@H](Cc1c[nH]c2ccccc12)NC(=O)[C@@H](CC=C)CC(=O)N[C@@H](CO)Cc1ccccc1`, the cytotoxicity call was “active”.

As for `CC(C)(C)c1ccc(C(=O)CCCN2CCC(OC(c3ccccc3)c3ccccc3)CC2)cc1`, the cytotoxicity call was “active”. In the case of `C[C@H](CO)N1C[C@H](C)[C@H](CN(C)Cc2ccc(Oc3ccccc3)cc2)Oc2ccc(NC(=O)Nc3ccc(C(F)(F)F)cc3)cc2C1=O`, the cytotoxicity call is “active”. Turning to `COc1ccc(NC(=O)N(C)C[C@@H]2OCCCC[C@@H](C)Oc3ccc(NC(=O)Nc4ccc(F)cc4)cc3C(=O)N([C@H](C)CO)C[C@@H]2C)cc1`, the cytotoxicity call is “inactive”. `COc1ccc(NC(=O)Nc2cccc3c2O[C@@H](CN(C)Cc2ccc(Oc4ccccc4)cc2)[C@@H](C)CN([C@@H](C)CO)C3=O)cc1`: the cytotoxicity call was “inactive”. As to `C[C@@H]1CN([C@H](C)CO)C(=O)c2cc(NC(=O)Nc3cccc4ccccc34)ccc2O[C@@H](C)CCCCO[C@@H]1CN(C)Cc1ccc2c(c1)OCO2`, the cytotoxicity call is “active”. Next, `COc1cccc(NC(=O)N(C)C[C@H]2Oc3cc(C#Cc4ccncc4)ccc3S(=O)(=O)N([C@H](C)CO)C[C@@H]2C)c1`: “inactive”; `COc1ccc(C(=O)C=Cc2ccccc2)cc1`: “inactive”; `COc1ccc2c3c([nH]c2c1)[C@@H](CO)N(C[C@]13CCN(CC1)CC1CCCCC1)C(=O)Nc1c(noc1C)C`: “inactive”.

`COCC(=O)N(C)C[C@@H]1Oc2cc(C#Cc3ccccc3)ccc2S(=O)(=O)N([C@H](C)CO)C[C@H]1C`: the cytotoxicity call is “inactive”. As to `C[C@@H]1CCCCO[C@@H](CN(C)Cc2ccc(Cl)c(Cl)c2)[C@@H](C)CN([C@H](C)CO)C(=O)c2cc(NS(=O)(=O)c3ccc(F)cc3)ccc2O1`, the cytotoxicity call is “inactive”. The value for `C=CCNC(=O)[C@@H]1[C@H]2C(=O)O[C@H](c3ccccc3)[C@H](c3ccccc3)N2[C@H](c2ccc(OCCO)cc2)[C@@]12C(=O)N(C(=O)OCCOC)c1ccc(C#Cc3ccc(OC)cc3)cc12` was “inactive”; that for `C[C@@H]1CCCCO[C@H](CN(C)S(=O)(=O)c2cccs2)[C@H](C)CN([C@H](C)CO)C(=O)c2cc(NS(C)(=O)=O)ccc2O1` was “inactive”. The value for `COCOc1ccc2cc(Br)ccc2c1-c1c(OCOC)ccc2cc(Br)ccc12` was “active”. As to `Cc1ccc(S(=O)(=O)Nc2ccc3c(c2)C(=O)N([C@@H](C)CO)C[C@H](C)[C@H](CN(C)C(=O)Nc2ccccc2)OCCCC[C@H](C)O3)cc1`, the cytotoxicity call was “inactive”. Regarding `O=C(O)CC[C@H]1CCCCN1`, the cytotoxicity call was “inactive”. Next, `COc1cccc(S(=O)(=O)Nc2ccc3c(c2)[C@H]2C[C@H](CC(=O)NCCc4ccccc4)O[C@@H](CO)[C@H]2O3)c1`: “inactive”. Next, `C[C@@H]1CCCCO[C@@H](CN(C)C(=O)C2CCCCC2)[C@@H](C)CN([C@H](C)CO)C(=O)c2cc(NC(=O)Nc3ccc(C(F)(F)F)cc3)ccc2O1`: “inactive”. The value for `C[C@H](CO)N1C[C@H](C)[C@@H](CN(C)CC2CCCCC2)OCCCC[C@H](C)Oc2ccc(NC(=O)Nc3ccc(C(F)(F)F)cc3)cc2C1=O` was “active”; that for `C[C@@H]1CN([C@H](C)CO)C(=O)c2cc(NC(=O)CCC(F)(F)F)ccc2O[C@@H](C)CCCCO[C@H]1CN(C)Cc1ccc(Cl)c(Cl)c1` was “active”. As for `COc1ccc2c3c([nH]c2c1)[C@@H](CO)N(Cc1ccc(cc1)Cl)C[C@]13CCN(CC1)Cc1ccccc1`, the cytotoxicity call is “active”. Consider `C[C@@H]1CN([C@H](C)CO)C(=O)Cc2cc(NC(=O)Nc3ccc4c(c3)OCO4)ccc2O[C@H]1CN(C)Cc1ccc(C(F)(F)F)cc1`, for which the cytotoxicity call was “active”. Consider `C[C@H]1CN([C@@H](C)CO)C(=O)c2c(c3ccccc3n2C)-c2ccccc2CO[C@@H]1CN(C)Cc1ccccc1`, for which the cytotoxicity call is “inactive”.

As for `C[C@@H]1CN([C@H](C)CO)C(=O)c2cccc(NC(=O)Nc3cccc4ccccc34)c2O[C@@H]1CN(C)C(=O)NC1CCCCC1`, the cytotoxicity call is “inactive”. On to `COc1ccccc1C#Cc1ccc2c(c1)O[C@@H](CN(C)Cc1cccnc1)[C@@H](C)CN([C@@H](C)CO)S2(=O)=O`, for which the cytotoxicity call was “inactive”. On to `Cc1ccc(S(=O)(=O)N(C)C[C@@H]2Oc3c(NS(C)(=O)=O)cccc3C(=O)N([C@H](C)CO)C[C@H]2C)cc1`, for which the cytotoxicity call is “inactive”. Consider `Cc1noc(C)c1S(=O)(=O)N(C)C[C@@H]1Oc2ccc(NS(=O)(=O)c3ccc(Cl)cc3)cc2C(=O)N([C@H](C)CO)C[C@@H]1C`, for which the cytotoxicity call was “inactive”. With `C[C@H](CO)N1C[C@H](C)[C@H](CN(C)S(=O)(=O)c2ccc(Cl)cc2)Oc2ccc(NC(=O)Nc3ccc(C(F)(F)F)cc3)cc2C1=O`, the cytotoxicity call is “active”. Regarding `Cc1ccc(C(=O)O)c(=O)[nH]1`, the cytotoxicity call is “inactive”.
